Results reported in PubChem BioAssay (EPA / NIEHS).
Records with an inconclusive call do not appear. Active and inactive are the calls of the source. How the source made its calls, unless noted: active means hit-call score of the fitted dose curve at least 0.9, where 1 is the maximum; inconclusive means response in the unintended direction; inactive means score below 0.9.

Assays:
[1] = target: Cellular tumor antigen p53 (Homo sapiens) (UniProt P04637); assay: TOX21_p53_BLA_p2_ratio: Tox21 HCT-116 p53 Agonism Beta-lactamase Assay, Ratio, Phase 2 (AID 2283592)
Method in brief: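 HCT116 p53-bla; 4000 cells/well; 5 h pre-incubation; cpd in DMSO, 217-fold dilution; 16 h 37C/5% CO2; CCF4-AM 2 h RT; Ex 405, Em 460/530 ratio; DMSO = baseline; positive fitting direction.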

[2] = TOX21_p53_BLA_p3_viability: Viability Assessment in the Tox21 HCT-116 p53 Agonism Beta-lactamase Assay, Phase 3 (AID 2283593);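 further: cells exposed to compound for 16 h before reading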
Method in brief: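 HCT-116 cells (4000/well) rested 5 h at 37C, then got DMSO compounds by pin tool (217-fold dilution) for 16 h at 37C, 5% CO2. After the bla read, CellTiter-Glo was added and luminescence read at 30 min, room temperature.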

[3] = target: Cellular tumor antigen p53 (Homo sapiens) (UniProt P04637); assay: TOX21_p53_BLA_p3_ratio: Tox21 HCT-116 p53 Agonism Beta-lactamase Assay, Ratio, Phase 3 (AID 2283596)
Method in brief: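 HCT116 p53-bla cells (4000/well) given compound in DMSO (217-fold dilution) after 5 h, incubated 16 h at 37C. CCF4-AM substrate 2 h at room temperature; 460/530 nm emission ratio, gain fitted against DMSO.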

[4] = TOX21_p53_BLA_p4_viability: Viability Assessment in the Tox21 HCT-116 p53 Agonism Beta-lactamase Assay, Phase 4 (AID 2283597);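 further: hits lower the luminescence signal meaning cytotoxicity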
Method in brief: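 Cells plated, 5 h pre-incubation; DMSO compounds pinned (217-fold dilution); 16 h, 37C/5% CO2; CCF4-AM 2 h RT; CellTiter-Glo 30 min RT; luminescence read.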

[5] = target: Cellular tumor antigen p53 (Homo sapiens) (UniProt P04637); assay: TOX21_p53_BLA_p5_ratio: Tox21 HCT-116 p53 Agonism Beta-lactamase Assay, Ratio, Phase 5 (AID 2283599)
Method in brief: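 HCT-116 cells carrying a p53-inducible beta-lactamase reporter were seeded at 4000 cells/well and dosed after 5 h with compound in DMSO (217-fold dilution). After 16 h at 37C, CCF4-AM substrate was added for 2 h, and the 460/530 nm emission ratio was scored as gain-of-signal versus DMSO.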

[6] = target: Cellular tumor antigen p53 (Homo sapiens) (UniProt P04637); assay: TOX21_p53_BLA_p4_ratio: Tox21 HCT-116 p53 Agonism Beta-lactamase Assay, Ratio, Phase 4 (AID 2283601)
Method in brief: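 HCT116 cells carrying an inducible beta-lactamase reporter were plated at 4000 cells/well, rested 5 h, then exposed to compounds in DMSO (217-fold dilution) for 16 h at 37C. CCF4-AM substrate was loaded 2 h at room temperature; 460/530 nm emission ratio scored gain-of-signal versus DMSO.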

PGR (gene 5241) [7] = target: PGR (gene 5241) (UniProt P06401); assay: TOX21_PR_BLA_Followup_Agonist_ratio: Tox21 HEK293 Progesterone Receptor (PR) Agonism Beta-lactamase Follow-Up Assay, Ratio (AID 2283933)
Method in brief: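 PR-UAS-bla HEK293T cells in medium with 2% charcoal-stripped FBS were dosed after 6 h plating and incubated 16 h at 37C. LiveBLAzer FRET substrate was added for 2 h at room temperature. Cleaved/uncleaved substrate ratio fitted against DMSO; CellTiter-Glo viability run in the same wells.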

PGR (gene 5241) [8] = target: PGR (gene 5241) (UniProt P06401); assay: TOX21_PR_BLA_Followup_Antagonist_ratio: Tox21 HEK293 Progesterone Receptor (PR) Antagonism Beta-lactamase Follow-Up Assay, Ratio (AID 2283934)
Method in brief: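 PR-UAS-bla HEK293T cells, 3,000/well in 2% charcoal-stripped FBS, given compound plus 1nM R5020 agonist for 16 hr at 37C. Beta-lactamase FRET substrate 2 hours, ratio cleaved/uncleaved fluorescence; viability by CellTiter-Glo in same wells.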

[9] = TOX21_PR_BLA_Followup_Agonist_viability: Viability Assessment in the Tox21 HEK293 Progesterone Receptor (PR) Agonism Beta-lactamase Follow-Up Assay (AID 2283935);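 further: signal loss means lower viability so actives are cytotoxic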
Method in brief: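 PR-UAS-bla HEK293T cells in 2% charcoal-stripped FBS medium, plated 6 hr before compound addition, exposed 16 hr at 37C. Viability read by CellTiter-Glo ATP luminescence after 30 min at room temperature, in the same wells as the beta-lactamase readout.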

[10] = TOX21_PR_BLA_Followup_Antagonist_viability: Viability Assessment in the Tox21 HEK293 Progesterone Receptor (PR) Antagonism Beta-lactamase Follow-Up Assay (AID 2283936);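 further: hits lower the luminescence signal meaning cytotoxicity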
Method in brief: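 PR-UAS-bla HEK293T cells (3,000/well, 2% charcoal-stripped FBS) given compound plus R5020 agonist, 16 h at 37C. CellTiter-Glo added after bla read, 30 min at room temperature; luminescence loss indicates cytotoxicity.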

PGR (gene 5241) [11] = target: PGR (gene 5241) (UniProt P06401); assay: TOX21_PR_LUC_Followup_Agonist: Tox21 HEK293 Progesterone Receptor (PR) Agonism Luciferase Follow-Up Assay (AID 2283937; active means hit-call score of the fitted dose curve at least 0.9, where 1 is the maximum; inactive means score below 0.9)
Method in brief: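 HEK293-PR-A-luc cells, conditioned 5 days in 10% charcoal-stripped FBS medium, seeded 3,000/well for 5 h, then compound-treated 16 h at 37C. ONE-Glo luminescence read after 30 min at room temperature; gain of signal versus DMSO.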

PGR (gene 5241) [12] = target: PGR (gene 5241) (UniProt P06401); assay: TOX21_PR_LUC_Followup_Antagonist: Tox21 HEK293 Progesterone Receptor (PR) Antagonism Luciferase Follow-Up Assay (AID 2283938);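 further: curve fitted upward as signal gain over DMSO baseline despite antagonist label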
Method in brief: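 Cells are grown 5 days in charcoal-stripped-FBS assay medium, plated, left 5 h, then dosed with compound and incubated 16 h. ONE-Glo reagent is added and luminescence read after 30 min.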

[13] = TOX21_PR_LUC_Followup_Agonist_viability: Viability Assessment in the Tox21 HEK293 Progesterone Receptor (PR) Agonism Luciferase Follow-Up Assay (AID 2283941);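 further: loss of signal means cytotoxicity so actives lower viability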
Method in brief: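 HEK293-PR-A-luc cells, kept in 10% charcoal-stripped FBS medium, were treated with compounds for 16 h at 37C. Viability read as cellular ATP by luciferase-coupled luminescence; loss of signal indicates cytotoxicity.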

Measured: outcome

Chain of PGR (gene 5241) (P06401 whole entry, looked up): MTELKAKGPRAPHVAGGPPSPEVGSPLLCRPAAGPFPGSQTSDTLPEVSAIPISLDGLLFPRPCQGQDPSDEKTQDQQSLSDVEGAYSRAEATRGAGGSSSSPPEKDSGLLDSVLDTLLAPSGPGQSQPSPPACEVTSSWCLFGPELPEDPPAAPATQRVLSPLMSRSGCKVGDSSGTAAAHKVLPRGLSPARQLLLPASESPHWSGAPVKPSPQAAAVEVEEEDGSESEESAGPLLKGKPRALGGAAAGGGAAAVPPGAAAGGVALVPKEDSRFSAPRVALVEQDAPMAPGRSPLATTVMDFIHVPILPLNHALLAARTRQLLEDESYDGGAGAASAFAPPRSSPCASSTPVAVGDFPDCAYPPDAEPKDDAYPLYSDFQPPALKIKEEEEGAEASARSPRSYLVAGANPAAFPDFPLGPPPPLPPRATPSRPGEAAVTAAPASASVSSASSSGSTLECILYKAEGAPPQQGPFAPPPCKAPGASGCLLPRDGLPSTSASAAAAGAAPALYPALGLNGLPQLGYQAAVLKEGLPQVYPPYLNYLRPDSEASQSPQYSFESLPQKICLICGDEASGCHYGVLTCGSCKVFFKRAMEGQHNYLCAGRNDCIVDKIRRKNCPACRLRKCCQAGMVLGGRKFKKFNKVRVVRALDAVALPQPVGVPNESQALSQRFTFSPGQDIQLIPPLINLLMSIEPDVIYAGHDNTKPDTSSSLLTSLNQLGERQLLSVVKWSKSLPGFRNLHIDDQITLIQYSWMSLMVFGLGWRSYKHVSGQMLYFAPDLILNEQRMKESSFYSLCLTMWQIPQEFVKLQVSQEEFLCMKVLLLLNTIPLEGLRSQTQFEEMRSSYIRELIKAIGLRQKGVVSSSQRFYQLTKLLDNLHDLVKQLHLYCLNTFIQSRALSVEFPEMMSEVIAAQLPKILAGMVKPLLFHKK
Chain of Cellular tumor antigen p53 (Homo sapiens) (P04637 whole entry, looked up): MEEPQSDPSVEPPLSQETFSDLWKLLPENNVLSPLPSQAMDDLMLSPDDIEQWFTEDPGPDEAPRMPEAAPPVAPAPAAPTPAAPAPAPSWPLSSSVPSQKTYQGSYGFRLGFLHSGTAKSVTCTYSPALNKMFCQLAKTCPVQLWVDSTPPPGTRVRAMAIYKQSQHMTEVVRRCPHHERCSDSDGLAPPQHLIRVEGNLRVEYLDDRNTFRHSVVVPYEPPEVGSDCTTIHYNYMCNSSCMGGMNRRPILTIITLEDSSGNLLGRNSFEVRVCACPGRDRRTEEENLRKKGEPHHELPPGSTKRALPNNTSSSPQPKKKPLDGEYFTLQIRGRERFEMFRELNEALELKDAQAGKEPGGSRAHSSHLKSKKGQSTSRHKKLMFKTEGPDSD

O=C1C(Cl)C(CCl)CN1c1cccc(C(F)(F)F)c1 (stereo not drawn)
inactive: [1] | [2] | [3] | [4] | [5] | [6] | PGR (gene 5241) [7] | PGR (gene 5241) [8] | [9] | [10] | PGR (gene 5241) [11] | PGR (gene 5241) [12] | [13]
